Assay outcomes (PubChem)
Calpain2 inh – inhibitors of pig calpain II, primary screen, biochemical, fluorogenic peptide substrate, 1536-well. hit rate 0.37% among 220,000. inhibition, % at 16 µM. purified calpain II, 30 min;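 active = inhibition above about 50%, limit read from the data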
p47phox inh – p47phox/p22phox peptide binding inhibitors, primary screen, biochemical, uHTS, NADPH oxidase regulatory subunit; fluorescence polarization, 2 h; inhibition, % at 24.7 µM; hit rate 0.53% among 220,000;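 active = inhibition above about 30%, limit read from the data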;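 also: 0% = p47phox with labelled peptide and 100% = labelled peptide alone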
Target sequence (P14598 whole entry, looked up): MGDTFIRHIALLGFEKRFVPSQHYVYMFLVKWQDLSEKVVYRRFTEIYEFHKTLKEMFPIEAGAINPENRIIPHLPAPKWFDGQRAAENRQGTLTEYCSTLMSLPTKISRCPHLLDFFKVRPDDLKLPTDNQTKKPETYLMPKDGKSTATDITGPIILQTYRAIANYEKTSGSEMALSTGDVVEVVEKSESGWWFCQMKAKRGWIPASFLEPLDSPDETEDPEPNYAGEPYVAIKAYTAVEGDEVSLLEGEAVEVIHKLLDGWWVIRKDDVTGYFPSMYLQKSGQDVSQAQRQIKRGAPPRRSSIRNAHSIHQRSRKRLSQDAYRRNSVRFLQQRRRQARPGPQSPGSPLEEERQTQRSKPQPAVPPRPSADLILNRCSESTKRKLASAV
Mcl1-Bid inh – Mcl-1/Bid binding inhibitors, primary screen, biochemical, TR-FRET, 1536-well; Induced myeloid leukemia cell differentiation protein Mcl-1 (Homo sapiens), Q07820; TR-FRET Mcl-1/Bid-Dy647 peptide binding; inhibition, % at 21.7 µM; hit rate 0.97% among 220,000; AID 1021, 2008;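 active = compounds that cut the binding signal by more than half at the single screening dose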;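 also: His-tagged Mcl-1 with europium anti-His antibody binding Bid BH3 peptide; 0% = Mcl-1 plus peptide wells and 100% = peptide-only wells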
Mcl1-Noxa inh – Mcl-1/Noxa binding inhibitors, primary screen, biochemical, TR-FRET, 1536-well; Induced myeloid leukemia cell differentiation protein Mcl-1 (Homo sapiens), Q07820; hit rate 1.5% among 220,000; AID 1022, 2008; inhibition, % at 21.7 µM; TR-FRET Mcl-1/Noxa peptide binding, 2 h;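 active = compounds that cut the protein-peptide binding signal by more than 50% relative to plate controls in a single-dose test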;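 also: His-tagged Mcl-1 with rhodamine Noxa BH3 peptide and terbium anti-His antibody; 0% = Mcl-1 plus Noxa peptide wells and 100% = peptide-only wells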
14-3-3 Bad PPI – inhibitors of 14-3-3 zeta/Bad binding, primary screen, biochemical, TR-FRET, bovine 14-3-3 zeta | hit rate 0.71% among 220,000 | TR-FRET 14-3-3zeta/Dy647-pBad peptide displacement, 1 h | 14-3-3 protein zeta/delta (Bos taurus), P63103 | inhibition, % at 21.7 µM;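 active = inhibition above about 70%, limit read from the data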;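 also: 0% = full 14-3-3 plus peptide FRET controls and 100% = background without 14-3-3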
Mcl-1 Bim block – inhibitors of Bim peptide binding to Mcl-1, primary screen, biochemical, bead-based flow cytometry, multiplex; hit rate 0.1% among 190,000; Bim peptide-Mcl-1 binding; AID 1009, 2008; inhibition, % at 10 µM; in the data active = inhibition above about 40%;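 also: 0% = no compound tracer wells and 100% = peptide blocker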
Starred values were filed as active, the others as inactive; x = not tested or not shown; ! = a repeat was not active; [ ] = dose if it differs, or a comment. A selection: hits, their analogues and other compounds. The true share with any hit is near 3.4%.

SMILES	Calpain2 inh	p47phox inh	Mcl1-Bid inh	Mcl1-Noxa inh	14-3-3 Bad PPI	Mcl-1 Bim block
O=C(NN1CCOCC1)c1cccc(COc2cccc(Br)c2)c1	-18	-2	-9	3	93*	0
O=C1Nc2ccccc2Nc2ncccc21	1	-47	-55	-10	2	-2
CCC1(C)Cc2ccccc2/C(=C/C(=O)N2CCCCC2)N1 (stereo unspecified)	-22	-1	-84	9	77*	-1
CC1=CC2=NC(=O)/C(=C/c3cccn3Cc3ccccc3)C(=N)N2O1	-1	-12	-1	16	-1	x
c1ccn2cc(C34CC5CC(CC(C5)C3)C4)nc2c1	-29	-3	-31	-6	-15	1
Cc1ccc2[nH]c(C(=O)O)c(NC(=O)CN3CCN(c4cccc(C)c4C)CC3)c2c1	-13	-6	24	13	-13	5
O=c1oc2c(CN3CCN(CCO)CC3)c(O)ccc2cc1-c1ccccn1	-314	7	-2	16	-2	x
O=C(OCc1cnc(Cl)s1)c1cccc(Cl)c1Cl	17	-6	-9	4	15	31
O=C(O)/C(=C/c1ccco1)NC(=O)c1ccccc1	4	-3	-29	24	0	-1
O=C(NNc1c2ccccc2nc2ccccc12)c1ccc(O)cc1	5	-13	-65	51*	-10	-4
CCOC(=O)C1=C(O)c2ccccc2C(=O)/C1=C\c1ccc(C)cc1	-5	57*	27	79*	-11	2
COc1cc(/C=N/NC(=O)c2ccc(CSc3nncn3C)cc2)ccc1OCC(=O)N1CC(C)OC(C)C1 (stereo unspecified)	-4	-5	-1	4	1	-1
CC(C)(C)c1ccc(C2CC2C(=O)N/N=C\c2cc3ccccc3nc2Cl)cc1 (stereo unspecified)	-190	-28	18	-7	84*[fluorescence artefact?]	0
CCn1c(=O)cc(C(F)(F)F)[nH]c1=S	4	8	-9	27	4	-1
CC(=O)N=c1n(C)c2ccccc2n1CCOc1ccccc1	-12	2	-12	16	-9	0
Cc1ccc(-n2nnnc2C(Cl)(Cl)c2nnnn2-c2ccc(C)cc2)cc1	-6	-2	-30	53*	16	-9
Cc1ccc2c(c1)NC(=O)c1cccnc1N2	11	-22	-76	77*	6	-2
Cc1ccc(C)c(N/N=C2\CCCNC2=O)c1	8	-10	-53	8	8	-7
O=C(NC1=C(Nc2ccc(Cl)cc2)C(=O)c2ccccc2C1=O)c1ccccc1	1	12	-18	61*	9	-23
CC1(C)C(=O)Nc2ccccc2N1C(=O)Cn1ncc(Cl)c(Cl)c1=O	-4	-12	-1	58*	-2	x
CCCCNC(=O)C1CCN(C/C(C)=C/c2ccccc2)CC1	11	-7	14	12	71*	0
Cc1nn(C(=O)c2ccco2)c(C)c1Br	-1	-17	-12	20	3	-2
CN(C)c1ccc(C=NCCC2(O)CCOC(C)(C)C2)cc1 (stereo unspecified)	5	-3	-21	10	1	-2
CSc1nc2c(c(=O)[nH]1)CCCC2	-7	-5	-9	-19	7	-1
O=C(Nc1ccc(C2SCCS2)cc1)c1ccccc1	-10	-9	-18	-23	-2	x
SMILES	Calpain2 inh	p47phox inh	Mcl1-Bid inh	Mcl1-Noxa inh	14-3-3 Bad PPI	Mcl-1 Bim block
CN1CCN(CCCN2c3ccccc3Sc3ccc(Cl)cc32)CC1	-7	110*!	45	77*	46	-1
C=CCn1c(SCCOc2ccc(OC)cc2)nnc1C(C)NC(=O)c1ccc(OC)cc1 (stereo unspecified)	13	-7	-44	8	-4	-2
CNS(=O)(=O)c1cccc(C(=O)OCC(=O)N2CCc3ccccc3C2)c1	-3	30*	-4	23	4	0
CC1CCc2cc(F)ccc2N1C(=O)C12CCC(C)(C(=O)O1)C2(C)C (stereo unspecified)	18	-9	0	2	92*	0
Cc1nn(C)c(C)c1S(=O)(=O)N1CCC(CO)(CC2CCCCO2)CC1 (stereo unspecified)	-2	1	-22	11	-4	4
O=c1c(-c2ccccc2)c(O)cc(-c2ccncc2)n1-c1ccc(Cl)cc1	-7	-12	-32	9	-5	1
O=C(CSc1nnc2c3ccccc3c3ccccc3c2n1)Nc1ccccc1F	-41	-105	4	61*	6	7
CCCCN(C)CCNC(=O)C(NC(=O)C1CCC(C)CC1)C(C)C (stereo unspecified)	-29	-19	-15	-12	-17	-1
Cc1ccc(/C=N/n2c(-c3cccnc3)n[nH]c2=S)s1	1	3	-47	51*	-7	0
O=C(O)CSc1nc2ccccc2n1C1CCCCC1	-5	0	50	32	84*	-2
O=C(COc1ccccc1)Nc1nnc(-c2ccc3c(c2)CCCC3)o1	-91	168*	-41	-90	12	0
O=C(O)c1ccc2c(=O)n3cc(C(=O)c4ccccc4O)cc(Cl)c3nc2c1	-1	-25	-94	60*	1	x
CCN1C(=O)/C(=C/C=C2\C=CN(CC)c3ccccc32)SC1=S	8	-13	49	64*	-10	6
c1ccc(CSc2ncn[nH]2)nc1	6	1	-3	11	-8	1
CN(C)c1nc2ccccc2c(N)c1-c1ccccc1	-32	-7	39	28	77*	2
Cc1ccc2nc(-c3ccc(SCC(=O)Nc4nnc(C)s4)nc3)[nH]c2c1	-105	7	70*	68*	31	-4
Cc1cc(C)cc(Oc2coc3cc(OC(=O)c4cccnc4)ccc3c2=O)c1	-360	-110	19	-19	11	-5
CCN(CC)CCCN1C(=O)CSC1c1ccc([N+](=O)[O-])cc1 (stereo unspecified)	2	5	-21	18	-7	0
Nc1[nH]n(-c2ccccc2)c(=O)c1N=Nc1ccccc1[N+](=O)[O-]	15	-5	40	60*	12	3
CC1(OC(=O)C2CCCC2)C(=O)C=C2C=C3CCCCN3C=C2C1=O (stereo unspecified)	-22	-9	-145	10	-4	x
N#Cc1cccc(NC(=O)CSc2ccc3c4c(cccc24)C(=O)c2ccccc2-3)c1	-51	40*	74*	22	52	-1
